Growth data for twelve molecules are collected here from PubChem BioAssay (NCI).

Values joined by “and” are separate entries in the source; they are usually repeats but may differ in a detail not shown here. Equal values may be shown once. The panel holds about 83,000 compounds, 20% with a hit somewhere; the sample as a whole holds those more often.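 Cells were grown in 96-well plates and exposed to the test compound at a single concentration for 48 hours; results are reported as percent growth, with values below 10 considered active.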 Values without a mark were called inactive. Active and inactive are the calls of the source.

Test systems include DU-145 prostate; K-562 leukemia; MALME-3M melanoma; MDA-MB-231 breast; RXF 393 renal; SF-268 CNS; SF-295 CNS; SF-539 CNS; UACC-257 melanoma; M14 melanoma.
What all share (assay): NCI-60 one-dose screen, 48 h (100 = growth as untreated, 0 = no growth, -100 = all killed)
Settings in all cases: 10 µM unless noted

Consider `NC(N)=NC(N)=Nc1ccc(Cl)cc1`, for which the growth was 116% in the assay with DU-145 prostate; 99% in the assay with K-562 leukemia; 116% in the assay on MALME-3M melanoma; 113% in the assay with MDA-MB-231 breast; 108% in the assay on RXF 393 renal; 95.4% in the assay with SF-268 CNS. The growth with SF-295 CNS is 98.1%; with SF-539 CNS, 103%; with UACC-257 melanoma, 111%; in the assay with M14 melanoma, 114%.
On to `CC(C)c1cccc(C(C)C)c1O`, for which the growth is 109% and 116% in the assay on DU-145 prostate; 92.8% and 104% in the assay on K-562 leukemia; 95.7% and 91.8% in the assay on MALME-3M melanoma; 114% and 107% with MDA-MB-231 breast; 109% in the assay on RXF 393 renal; 110% and 97.7% with SF-268 CNS. The growth with SF-295 CNS was 101% and 103%; with SF-539 CNS, 115% and 97.4%; in the assay with UACC-257 melanoma it was 100%; in the assay with M14 melanoma, 109% and 111%.
Take `Clc1ccc(COC(Cn2ccnc2)c2ccc(Cl)cc2Cl)c(Cl)c1` (stereo not given): the growth in the assay with DU-145 prostate was 76.8% and 69.8%; in the assay with K-562 leukemia it was 25.5% and 13.7%; with MALME-3M melanoma, 56.1% and 75.3%; in the assay with MDA-MB-231 breast, 49.5% and 66.9%; in the assay with RXF 393 renal, 72.1% and 10.9%; in the assay with SF-268 CNS, 70.2% and 77.8%. Further, the growth is 30.4% and 51.3% with SF-295 CNS; 80.4% and 70.1% in the assay with SF-539 CNS; 61.2% and 48% in the assay with UACC-257 melanoma; 29.2% with M14 melanoma.
Consider `O=C(NC1=NCC[Se]1)c1ccccc1O`, for which the growth was 61.1% in the assay on DU-145 prostate; 50.7% in the assay with K-562 leukemia; -22.9% (active) with MALME-3M melanoma; 69.3% in the assay on MDA-MB-231 breast; 44% in the assay with RXF 393 renal; 43.3% in the assay with SF-268 CNS. Also, the growth in the assay with SF-295 CNS was 95.4%; in the assay on SF-539 CNS it was 52.9%; with UACC-257 melanoma, 55.3%; in the assay on M14 melanoma it was 42%.
Take `C=CC[PH+](c1ccccc1)c1ccccc1.C=CC[PH+](c1ccccc1)c1ccccc1.[Pt+2].[S-]c1nc2ccccc2[nH]1.[S-]c1nc2ccccc2[nH]1`: the growth in the assay on DU-145 prostate was 15.1%; with K-562 leukemia it was 4.86% (active); with MALME-3M melanoma, -72.8% (active); in the assay with MDA-MB-231 breast, -44.3% (active); with RXF 393 renal, -0.0777% (active); in the assay on SF-268 CNS, 1.83% (active). For the same molecule, the growth is -9.49% (active) with SF-295 CNS, -28.6% (active) in the assay with SF-539 CNS, -25.7% (active) in the assay on UACC-257 melanoma and -18.6% (active) in the assay with M14 melanoma.
As for `CO/N=C1\CC[C@]2(C)[C@H]3CC[C@]4(C)C(=O)CC[C@H]4[C@@H]3C[C@@H]3SC(N)=N[C@@]32C1`, the growth in the assay with DU-145 prostate is 87.9%; in the assay with K-562 leukemia, 70.7%; in the assay on MALME-3M melanoma, 94%; in the assay on MDA-MB-231 breast, 101%; in the assay on RXF 393 renal it was 104%; in the assay on SF-268 CNS, 93.5%. In addition, the growth is 99.1% in the assay with SF-295 CNS, 100% with SF-539 CNS, 101% in the assay on UACC-257 melanoma and 86% in the assay on M14 melanoma.
In the case of `C[C@]12CC[C@H]3[C@@H](CC=C4c5nc(N)sc5CC[C@@]43C)[C@@H]1CC[C@@H]2O`, the growth with DU-145 prostate is 103%; in the assay with K-562 leukemia, 95.2%; in the assay on MALME-3M melanoma, 107%; with MDA-MB-231 breast, 111%; with RXF 393 renal, 99.4%; in the assay on SF-268 CNS it was 97.1%. Further, the growth with SF-295 CNS is 100%; in the assay on SF-539 CNS, 98.5%; with UACC-257 melanoma it was 92.6%; in the assay with M14 melanoma, 98.7%.
Take `CCC1(NC(=O)c2cc(F)c(F)c(F)c2F)C(=O)NC(=O)N(C(C)C)C1=O` (stereo not given): the growth in the assay with DU-145 prostate was 143%; in the assay on K-562 leukemia, -26.7% (active); in the assay on MALME-3M melanoma, 90.4%; with MDA-MB-231 breast it was 81.5%; in the assay with RXF 393 renal, 79.8%; in the assay with SF-268 CNS it was 114%. Further, the growth is 107% in the assay with SF-295 CNS, 97.5% with SF-539 CNS, 70.4% in the assay with UACC-257 melanoma and 50% in the assay on M14 melanoma.
As for `O=NN(c1ccccc1)c1ccccc1`, the growth in the assay with DU-145 prostate is 103%; in the assay on K-562 leukemia, 113%; in the assay on MALME-3M melanoma it was 86.2%; with MDA-MB-231 breast it was 98.9%; with RXF 393 renal it was 98.3%; in the assay on SF-268 CNS, 100%. For the same molecule, the growth was 102% in the assay on SF-295 CNS, 106% in the assay on SF-539 CNS, 96% in the assay with UACC-257 melanoma and 106% with M14 melanoma.
With `CC1(C)C=Cc2c(ccc3c2[N+]([O-])=C2C3=C[C@@]34NC(=O)[C@]5(CCCN5C3=O)C[C@@H]4C2(C)C)O1`, the growth is 43.3% in the assay with DU-145 prostate; 9.2% (active) in the assay on K-562 leukemia; 82.9% in the assay with MALME-3M melanoma; 48.5% with MDA-MB-231 breast; 32.8% in the assay with RXF 393 renal; 53.7% in the assay on SF-268 CNS. Moreover, the growth with SF-295 CNS was 52.2%; in the assay on SF-539 CNS it was 51.2%; in the assay on UACC-257 melanoma, 68.9%; in the assay on M14 melanoma, 61.6%.
For `CC[C@H](C)[C@H](NC(=O)CN(C)C)C(=O)N(C)[C@H](C[C@@H](OC(C)=O)c1nc(C(=O)NC23C4C5C2C2C3C4C52C(=O)OC)cs1)C(C)C` (stereo not given in full), the growth with DU-145 prostate was 2.37% (active); with K-562 leukemia it was 7.65% (active); with MALME-3M melanoma, 35.1%; in the assay with MDA-MB-231 breast, 1.39% (active); in the assay with RXF 393 renal, 2.8% (active); in the assay with SF-268 CNS, 21.1%. Besides, the growth is 9.98% (active) in the assay on SF-295 CNS, -1.99% (active) in the assay on SF-539 CNS, 49.2% in the assay on UACC-257 melanoma and -35.8% (active) in the assay with M14 melanoma.
Turning to `Nc1c(Cl)c(Cl)nc(C(=O)O)c1Cl`, the growth is 120% in the assay on DU-145 prostate; 83.8% in the assay with K-562 leukemia; 83.5% with MALME-3M melanoma; 106% in the assay on MDA-MB-231 breast; 136% in the assay with RXF 393 renal; 111% with SF-268 CNS. Also, the growth in the assay on SF-295 CNS is 98.6%; in the assay on SF-539 CNS, 84.9%; in the assay with UACC-257 melanoma, 108%; with M14 melanoma it was 104%.
